# Data taken from PubChem BioAssay.
# Measured potencies and affinities stand elsewhere. Active and inactive are the calls of the source. No rule for the calls is given here.
# Target: Melanocortin receptor 4 (Homo sapiens) (UniProt P32245)
# Assay: blockade of melanocortin 4 receptor signaling – cell-based, plate reader, cherry pick, counter-screen for LGR2 antagonist project, dose response (AID 743444)
# Conditions: MC4R-expressing cells, antagonist mode; series mostly up to 35 µM
row,Structure (SMILES),outcome
1,Cc1ccc(S(=O)(=O)N2CCCc3nc(-c4ccc(F)cc4)ccc32)cc1,inactive
2,O=S(=O)(Nc1ccc(O)c2ccccc12)c1ccc(OC(F)(F)F)cc1,inactive
3,COc1ccc(NC(=O)Nc2ccc3c(c2)CC(=O)N([C@@H](C)CO)C[C@@H](C)[C@H](CN(C)Cc2ccncc2)O3)cc1,inactive
